# The list is not random: actives were taken first. Their share in the collection is about 2%.
# Shn3 3UTR inh = reduces Shn3 3'UTR luciferase signal in osteoblasts | inhibition, % at 12.5 µM | Clone20 osteoblast Shn3 3'UTR firefly luciferase, 24 h | AID 588674 | 0.52% of 360,000 active;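 active = mean inhibition of at least 75% with every replicate also reaching 75%; inconclusive = mean inhibition at least 75% but some replicate below; inactive = mean inhibition below 75%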;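 also: 0% = median of neutral control wells and 100% = pilot-screen positive control compound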
# CF NFkB inh = inhibitors of cystic fibrosis induced NF-kB; KKLEB NF-kB-GFP reporter, PAF-induced, GFP fluorescence overnight; inhibition, % at 5 µM; 0.86% of 360,000 active; AID 588850;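 active = at least 50% inhibition at 5 µM, scaled per plate between neutral and stimulator controls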;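 also: PAF is a Pseudomonas aeruginosa culture filtrate used as stimulus; plate controls were PAF-stimulated DMSO wells for no effect and unstimulated DMSO wells for full effect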
# LGR2 antag = blocks bursicon-induced cAMP signaling via Drosophila LGR2. AID 720647. 0.35% of 380,000 active. inhibition, % at 9.99 µM. HEK293 LGR2, CRE-luciferase, bursicon-stimulated, 4 h;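 active = drop in luminescence signal, shown as inhibition above about 50% in the replicate tests, limit read from the data, passing the limit was not always enough; inconclusive = probably only some replicates passing the limit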;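 also: agonist challenge used bursicon conditioned medium at about half maximal strength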
# PAX8 reporter = PAX8 transcriptional activity inhibition. 1.2% of 360,000 active. RMG-I TPO-luciferase reporter, SteadyGlo, 24 h. inhibition, % at 12.6 µM;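 active = mean replicate inhibition at least 60% with every replicate also reaching 60%; inconclusive = only one of the two criteria is met; inactive = mean below 60% and not all replicates reaching 60%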;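 also: luciferase light reporting Pax8 driven TPO promoter activity; plate controls were median of neutral control wells for no effect and mitoxantrone controls for full effect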
# EWS-Fli inh = blocks EWS/Fli oncoprotein-driven transcription. A673 NR0B1-luciferase reporter, viability-normalised. inhibition, % at 12.6 µM. 0.67% of 350,000 active. AID 651661;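 active = mean inhibition of at least 50% after viability correction, with every replicate also passing that limit; inconclusive = mean reaches 50% but only one of two replicates passes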;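 also: firefly luciferase signal divided by Alamar Blue viability fluorescence both relative to DMSO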
# KKLEB cytotox = counter-screen for CF NF-kB inhibitors: cytotoxicity | KKLEB CF airway cells viability, ATPlite luminescence, overnight; hits give low values; cells stimulated with P. aeruginosa culture filtrate | activity change (cytotoxicity), % at 5 µM | 0.36% of 360,000 active;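 active = corrected activity change at or below -50% at 5 µM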
# DNA binder FP = binds DNA displacing acridine orange; 2% of 640 active; AID 720586; shares compounds with EWS-Fli inh; salmon sperm DNA acridine orange fluorescence polarization; AC35, µM (top dose mostly 68 µM), for inactives: at the top dose activity change, negative = DNA binding;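 active = fitted curve reaches a 35% signal fall AC35 below twice the sample's top valid tested dose, actives reach about 48 µM in these data; inactive = the rest, including activity in the rising direction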;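 also: lower polarization ratio signals compound binding to DNA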
# * marks the source's active call; other numbers are inactive results; ? = inconclusive; nt = no result shown.
SMILES,Shn3 3UTR inh,CF NFkB inh,LGR2 antag,PAX8 reporter,EWS-Fli inh,KKLEB cytotox,DNA binder FP
C[C@@H]1CN([C@@H](C)CO)C(=O)c2cc(NC(=O)c3ccccc3)ccc2O[C@@H](C)CCCCO[C@H]1CN(C)C(=O)Nc1cccc2ccccc12,nt,nt,25.8,0.6,71.0*,nt,4.9%
O=C(C[C@H]1CC[C@H](NS(=O)(=O)c2ccc(F)cc2)[C@H](CO)O1)NCc1ccncn1,nt,nt,14.6,3.5,2.2,nt,nt
COc1ccc(C/C(N)=N/OC(C)=O)cc1OC,5.3,-5.8,-6.3,10.0,82.9*,9.1,-5.1%
COC(=O)C[C@H]1CC[C@@H](NC(=O)Nc2ccc(C(F)(F)F)cc2)[C@H](CO)O1,nt,nt,1.2,4.1,69.1*,nt,-16.6%
C[C@@H]1CN([C@@H](C)CO)S(=O)(=O)c2ccc(C#CC(C)(C)O)cc2O[C@H]1CN(C)Cc1ccc(-c2ccccc2)cc1,nt,nt,-4.7,nt,75.4*,nt,-2.7%
COc1ccc(NC(=O)Nc2ccc3c(c2)C(=O)N([C@@H](C)CO)C[C@H](C)[C@@H](CN(C)C(=O)Cc2ccccc2)OCCCC[C@H](C)O3)cc1,nt,nt,14.6,23.3,13.9,nt,nt
Nc1ncn([C@@H]2O[C@H](CO)[C@@H](O)[C@H]2O)c(=O)n1,-6.6,40.2,?,21.1,62.2*,-13.7,8.2%
COc1ccc2c3c(n(C)c2c1)[C@@H](CO)N(CC1CCCCC1)CC31CCN(C(C)=O)CC1,nt,nt,-8.1,nt,1.5,nt,nt
COc1cccc(C#Cc2ccc([C@@H]3[C@@H](C#N)N(C(=O)C4CCC4)[C@H]3CO)cc2)c1,nt,nt,-1.1,24.2,5.9,nt,nt
O=C(C[C@@H]1C[C@H]2c3cc(NS(=O)(=O)c4ccc(F)cc4)ccc3O[C@H]2[C@H](CO)O1)NCc1ccc(-c2ccccc2)cc1,nt,nt,8.1,88.0*,56.0*,nt,-0.1%
CCc1ccc2oc(C(=O)N3CCN(c4ccccc4OC)CC3)cc(=O)c2c1,-5.6,5.1,-4.1,20.0,55.6*,1.9,-3.6%
C[C@@H]1CN([C@@H](C)CO)C(=O)c2cc(NS(=O)(=O)c3ccc(Cl)cc3)ccc2O[C@@H](C)CCCCO[C@@H]1CN(C)Cc1ccc(C(F)(F)F)cc1,nt,nt,18.9,-16.1,8.5,nt,nt
COC(=O)C(CC#Cc1ccc2c(c1)[C@]1(C(=O)N2)[C@H](C(=O)N2CCN(c3ncccn3)CC2)[C@H]2C(=O)O[C@H](c3ccccc3)[C@H](c3ccccc3)N2[C@@H]1c1ccc(OCCO)cc1)C(=O)OC,nt,nt,nt,14.2,?,nt,nt
CCOc1ccc(-c2cc(CCCC(=O)NCc3ccc(C)cc3)no2)cc1,31.9,-22.0,19.2,-1.0,61.3*,0.5,-9.1%
CN(C)C(=S)N=Nc1[nH]c2ccccc2c1O,nt,nt,nt,-78.4,60.5*,nt,-6.5%
Cc1ccc(Cl)cc1NC(=O)Cn1cc(C(F)(F)F)cc(Cl)c1=O,14.7,-0.4,12.2,8.8,76.3*,-8.9,4.2%
COc1ccc(S(=O)(=O)Nc2ccc3c(c2)C(=O)N([C@@H](C)CO)C[C@H](C)[C@H](CN(C)Cc2ccc(Cl)c(Cl)c2)OCCCC[C@@H](C)O3)cc1,nt,nt,-31.7,55.4,10.9,nt,nt
COc1cccc(C#Cc2ccc([C@@H]3[C@@H](CO)N(C(=O)c4ccccn4)[C@H]3C#N)cc2)c1,nt,nt,-9.4,-2.0,17.2,nt,nt
COc1ccccc1-c1ccc(OCCCN2CCC(C(O)(c3ccccc3)c3ccccc3)CC2)cc1,nt,nt,61.8*,96.4*,70.6*,nt,-15.4%
Cc1ccc(C(=O)Nc2nc(-c3ccccn3)cs2)o1,34.1,10.8,-13.4,-8.8,8.6,1.0,nt
COc1ccc(NC(=O)c2cc3ccccc3oc2=O)cc1,36.6,-25.9,76.4*,-7.5,75.6*,-19.8,-11.1%
C[C@@H]1CN([C@@H](C)CO)C(=O)c2cc(NC(=O)NC3CCCCC3)ccc2O[C@@H]1CN(C)Cc1ccncc1,nt,nt,-10.2,6.0,2.2,nt,nt

# Source: PubChem (several laboratories)
